# Assays:
# Experiment in all cases: PBM binding z-score (relative to random genomic background probes); higher = stronger binding; sequences stand for … in GC…GCGATTGACAGCGTAGAATGAAGG
# [1] = system: RARb homodimer (NR concentration 270 nM)
# Outline: (§1)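 Random background probes are the reference for binding z-scores. These scores derive from regression-normalized fluorescence on custom Agilent 4×180K protein-binding microarrays incubated 1 h with ligand-free nuclear receptor dimers. Binding was detected with antibodies against each partner (one per run).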
# [2] = system: RARg:RXRa (NR concentration 270 nM, RXRa partner concentration 90 nM)
# Outline: as §1
# [3] = system: RARg homodimer (NR concentration 270 nM)
# Outline: as §1
# [4] = system: RXRa DBDmut IVT, anti-RXR (DBD mutation: RXRa K156A/R161A, NR concentration 90 nM)
# Outline: as §1
# [5] = system: RXRa homodimer (NR concentration 180 nM)
# Outline: as §1
# [6] = system: THRa:RXRa (NR concentration 90 nM, RXRa partner concentration 90 nM)
# Outline: as §1
# [7] = system: THRa homodimer (NR concentration 90 nM)
# Outline: as §1
# [8] = system: VDR homodimer (NR concentration 270 nM)
# Outline: as §1
Sequence,PBM binding z-score [1],PBM binding z-score [2],PBM binding z-score [3],PBM binding z-score [4],PBM binding z-score [5],PBM binding z-score [6],PBM binding z-score [7],PBM binding z-score [8]
AGAATGAGGTTAAGATCAGCGAAACAGAATACAT,0.64,1.9,1.45,0.594,2.39,2.27,0.587,0.524
AGAACGAGGGCACGCTGAGTTGATAACAGAGTAG,1.27,2.23,2.45,1.47,1.49,1.78,0.282,1.46
TCTTGTAGATCAACAGGAGTTTAAGAAAGATCGA,-0.522,0.249,-0.0816,0.335,0.176,-0.275,-1.05,0.485
GCTTGTAGATCTAGGTTAAGAAAGACTAAGCTAA,-0.325,-0.324,-0.326,-0.252,-0.074,0.276,-0.767,-0.721
ACTATTAGTTGACGTAGGGCAACCGATACGACGC,0.993,0.445,0.82,0.582,0.328,0.925,-0.0539,0.159
CCTACTGGGCCATGCAGAGGTCATTGATCATATG,3.99,4.29,2.87,0.291,3.81,3.05,1.12,3.36
CGAACTAGGTCATCCAGGACAGTGATTACATTGA,1.77,4.03,5.13,2.49,3.37,3.68,2.14,2.32
ATACCAATGTGATCGTGAGGTCGTTGATACTAAC,0.979,0.681,0.227,0.777,1.06,2.45,2.24,2.83
ATCTCTAGGTAAAGATAGTTCAGTGTATGCAAAT,1.22,0.725,0.952,0.412,0.465,1.05,0.467,0.96
GATACTGGGTCAAGGCCAGAGTACGCGTATTGAT,2.91,3.4,3.58,-0.138,2.62,2.09,0.289,0.679
ATCGAAAGTTCGACGAGGTGAGTATACACCGTTT,1.42,1.75,1.85,1.63,1.28,2.5,0.567,1.59
CCAGTCAGGTGAGAAGGTAACTCAGCCTCGATTA,0.469,0.276,0.321,-0.0426,0.153,1.11,0.512,-0.271
ATCTCTAGGTAACGTTCAGTGAAAGATCGATAGA,0.194,0.535,0.638,0.201,0.277,0.969,0.455,-0.197
TGTCAAAGTCCAAAGGTAACGTAAGTATCCACAC,1.08,1.64,1.23,0.368,0.946,1.11,-0.182,0.0854
ATCTCTAGGTAAGACACAGTTCAGTGAAGAACGC,1.33,0.686,0.694,0.59,0.755,0.849,0.689,1.37
GCTCGGAGGCCAAGGTCAGAGCTTTGTCCGTAGA,3.1,2.72,3.69,0.649,1.93,2.64,1.27,0.281
ACTCGGAGGACAAAGGTCGGAGCTACGCCAGTGA,2.12,3.28,1.75,0.784,2.2,1.98,0.0146,0.22
TCTTGCAGATCAACAGGAGGTTAAGAAAGATCGA,0.407,0.798,0.138,0.162,0.749,0.859,-0.241,-0.1
GGAACGAGGGCAAGTTGATAACAGAGTTTGATGG,1.22,1.6,2.06,2.29,0.775,1.13,0.176,1.74

Sequence,PBM binding z-score [1],PBM binding z-score [2],PBM binding z-score [3],PBM binding z-score [4],PBM binding z-score [5],PBM binding z-score [6],PBM binding z-score [7],PBM binding z-score [8]
TCGAGTAGGTAACCAATGGGGCATTCAGCTTTCT,-0.0946,-0.146,-0.427,0.00393,0.0647,0.124,-0.752,-0.729
TCTCGGAGGACGCGAAAGGTCAGAGCTCGACATC,4.26,4.31,4.12,0.446,4.2,3.01,0.235,0.581
CAAACTAGATCAAAGGTCAAAGTCGAGCCAACCA,4.67,6.29,5.66,2.16,7.75,3.51,0.812,2.87
CCTAGTTGGTCAGGAGTTCACACACCGGATATGA,3.04,3.12,2.47,2.09,2.32,1.5,1.07,4.81
CGTCCAAAGTCAATGCTAGGTCAGTGAAAGCATT,2.39,2.4,1.31,0.43,0.344,2.01,0.698,0.435
CAAACTAGGTCACCGGAAGGTTAAAGTCCGCATG,4.56,6.51,5.79,2.08,4.2,3.84,2.36,1.28
TCATATAGGTAATACAGGTGAATGTCGGCATCTA,0.689,0.761,0.652,1.69,1.24,0.991,0.573,-0.00173
GCTAGCAGGCCATTTGGGGCACTCAATGACGGGC,-0.0146,-0.154,0.3,-0.299,-0.112,0.771,-0.695,-0.274
ATAATGAGGTTATTAAGATCAGGGAATTGCGGTC,0.912,1.39,1.21,2.09,1.88,2.3,0.964,1.8
ATCGAAAGGTCGAGATGAGTATAGAGAAAGGGAA,1.97,3.79,3.54,0.857,3.81,1.93,-0.434,0.309
GCTTGCAGGCCATTTGGGTCACTCAATGACGGGC,1.87,1.31,1.56,0.31,0.653,2.07,0.686,0.751
TCAGACAAGTGAAGGTAACTCAGGTACGCAGTCG,-0.322,0.211,0.249,1.1,0.825,1.1,-0.375,-0.0282
CTAACTAGGTCAGAACAGGACAGTGAAGGATGAT,2.03,1.85,3.26,0.797,1.07,3.55,0.222,-0.144
CTCGAAAGGTCGGTTGAGGTGAGTTTACGGATAA,2.53,2.78,2.96,1.27,2.12,4.97,1.31,2.25
AGAACGAGGGCACGCTGAATTGATAGCAGAGTAG,0.888,1.78,2.36,1.73,1.18,1.53,-0.215,0.542
CCTCGGAGGACAGAAGCTCAGAGCTGTCCGCTTT,-0.763,-0.638,-0.103,-0.29,-0.985,-0.606,-1.12,-0.819
ATAACGAGGGCAATGAGTTGATAGCACGGGTGGC,0.877,1.46,1.73,1.84,1.07,0.969,-0.389,3.01
TAGCCCAGGTCATGGGCCAGTATACCACGCGAAC,2.61,4.42,4.43,0.576,4.06,3.69,2.3,1.08
ATATGTAGGTTAGCTGGGGTCAGTCAGACTAGGC,3.61,3.36,2.88,0.894,3.64,5.02,2.36,2.29

Sequence,PBM binding z-score [1],PBM binding z-score [2],PBM binding z-score [3],PBM binding z-score [4],PBM binding z-score [5],PBM binding z-score [6],PBM binding z-score [7],PBM binding z-score [8]
CGAACGAGGGCATGAGTTGATAACAAATGCCGAT,0.641,1.37,1.59,2.64,1.05,1.19,-0.0778,1.48
CCTGCTAGGTCATGGACAGCTAATCTACAGTATG,2.73,4,4.68,1.85,3.17,2.9,0.931,0.0193
TTAATGAGGTTAAAGATCAGGGAACGTGGCGTCG,0.917,2.56,1.52,1.68,4.02,2.89,0.742,1.14
CCAGACAGGTGAAAAGTAACTCAGTCTGGTACGC,-0.15,0.316,0.402,0.15,0.307,-0.0735,-0.599,-0.225
AGAGCGAGGGCAATGAGTTGATAGCACGGGTGGC,0.903,1.19,1.31,1.48,0.736,0.613,-0.514,2.82
ACTAGCAGGCCACGGGTCACTCAAGATTAGTCCG,2.64,2.22,2.04,0.0998,2.18,1.85,0.298,0.215
CCTGCTAGGTCAATGGTCAGCTTAAGCAGCTCGC,3.14,3.62,4.2,2,2.25,2.31,0.712,0.066
CCGACTGGGGCAAAGGCTACCATACTCAGTACGA,0.592,0.577,0.501,-0.632,0.387,-0.182,-0.604,-0.299
ACTTGTTGGTCAGCTGAGGTCACACACAATTCGG,4.48,4.18,4.01,1.38,3.99,5.15,5.03,3.16
ATATGTAGGTTCAGGGTCATTCAGGTTGGTTCGC,3.58,4.1,3.01,3.37,5.25,3.92,3.36,6.06
CCGAATGGGGCAAGGTTACCATAACGCACAGCCA,1.24,1.05,1.37,0.000118,1.39,1.26,0.404,0.214
CATACAGGGTCAGCTAGGCCAGAGGAGGGACGGC,3.12,4.3,4.65,1.64,4.14,2.75,0.692,1.36
ATCTCCAGGTAACAAGTTCAGTGAAAGAGAGGAC,2.16,1.92,1.39,0.944,1.12,1.96,1.49,3.33
TCATATAGGTAAAGGTGAATGTCGAACGATATGA,1.3,1.37,1.21,0.686,1.9,1.16,-0.293,-0.0294
CGAACTAGGTCATTGACAGGTCAGTGAATAGTAA,4.18,6.77,5.57,2.35,4.6,3.32,0.924,2.04
CGAACTAGGTCAGGACAGGACAGTGAAGGATGAT,2.54,2.87,4.34,0.359,1.59,3.71,1.28,-0.189
TCTAGTTGGTCTCGGAGGTCACACACGACGGGTA,4.01,3.75,3.47,1.15,4.16,3.65,2.74,2.48
CCGACTGGGGCAGAAAGGTCACCATACCATCCGG,5.15,5.42,5.69,-0.33,5.7,3.2,1.38,1.86
TGTCAAAGTGCAAAGGTAACGTAAGTATCCACAC,1.33,2.55,1.78,0.968,2.55,1.94,-0.723,0.351
